From PubChem BioAssay AID1159580 (chemical genetic matrix, 2015)
“And” between values parts separate entries of the source, which are not always exact repeats. Equal entries are not always repeated. Screen size: about 5,500 compounds; about 2,000 (36%) were called active. Roughly 18% stayed inconclusive and do not appear here. No stated cut-off is given here; in the data, active means normalized growth mostly below about 0.91 (no sharp cut-off); inconclusive means no clear call, values can overlap the other calls; inactive means mostly above about 0.92. The list shows a part of the results.

Assay: chemical genetic growth profiling, strain panel (AID 1159580);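 further: tested at 20 µM; growth read once vehicle control cultures reached saturation at 30 °C; 1 = growth at the plate median or of vehicle wells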
Conditions: S. cerevisiae deletion strains, growth OD

Measured: normalized growth

O=C1c2ccccc2C(=O)c2ccccc21
inactive: locus YAL013W, strain DEP1, stronger effect = lower value 1 | locus YAL021C, strain ccr4, stronger effect = lower value 0.97 | locus YAL026C, strain drs2, stronger effect = lower value 0.969 | locus YAL030W, strain snc1, stronger effect = lower value 0.995 | locus YBL061C, strain skt5, stronger effect = lower value 0.986 | locus YBR009C, strain hhf1, stronger effect = lower value 0.96 | locus YBR021W, strain FUR4, stronger effect = lower value 1.15 | locus YBR023C, strain chs3, stronger effect = lower value 0.982 | locus YBR171W, strain sec66, stronger effect = lower value 0.978 | locus YBR229C, strain ROT2, stronger effect = lower value 0.999 | locus YBR231C, strain swc5, stronger effect = lower value 0.963 | locus YBR279W, strain paf1, stronger effect = lower value 0.975 | locus YCL011C, strain gbp2, stronger effect = lower value 0.989 | locus YCL016C, strain dcc1, stronger effect = lower value 0.957 | locus YCL029C, strain bik1, stronger effect = lower value 0.994 | locus YCL069W, strain vba3, stronger effect = lower value 0.998 | locus YCR088W, strain abp1, stronger effect = lower value 1.01 | locus YDL005C, strain med2, stronger effect = lower value 0.999 | locus YDL035C, strain GPR1, stronger effect = lower value 0.949 | locus YDL040C, strain nat1, stronger effect = lower value 0.988 | locus YDL074C, strain BRE1, stronger effect = lower value 0.91 | locus YDL101C, strain DUN1, stronger effect = lower value 0.985 | locus YDL134C, strain PPH21, stronger effect = lower value 0.995 | locus YDL185W, strain tfp1, stronger effect = lower value 0.981 | locus YDL192W, strain arf1, stronger effect = lower value 0.99 | locus YDR001C, strain nth1, stronger effect = lower value 0.993 | locus YDR069C, strain doa4, stronger effect = lower value 0.984 | locus YDR101C, strain arx1, stronger effect = lower value 0.989 | locus YDR137W, strain rgp1, stronger effect = lower value 0.947 | locus YDR150W, strain NUM1, stronger effect = lower value 0.969 | locus YDR159W, strain sac3, stronger effect = lower value 1.01 | locus YDR162C, strain NBP2, stronger effect = lower value 0.921 | locus YDR297W, strain sur2, stronger effect = lower value 0.993 | locus YDR318W, strain mcm21, stronger effect = lower value 0.975 | locus YDR334W, strain swr1, stronger effect = lower value 0.974 | locus YDR335W, strain msn5, stronger effect = lower value 0.966 | locus YDR388W, stronger effect = lower value 1 | locus YDR392W, strain spt3, stronger effect = lower value 0.842 | locus YDR502C, strain sam2, stronger effect = lower value 0.991 | locus YEL003W, strain gim4, stronger effect = lower value 0.981 | locus YEL037C, strain rad23, stronger effect = lower value 0.982 | locus YEL061C, strain CIN8 (second series), stronger effect = lower value 0.991 | locus YEL061C, strain CIN8, stronger effect = lower value 1.01 | locus YER015W, strain faa2, stronger effect = lower value 0.957 | locus YER016W, strain bim1, stronger effect = lower value 0.992 | locus YER110C, stronger effect = lower value 0.986 | locus YER111C, strain swi4, stronger effect = lower value 1 | locus YER155C, strain BEM2 (second series), stronger effect = lower value 0.968 | locus YER155C, strain BEM2, stronger effect = lower value 1.02 | locus YER167W, strain BCK2, stronger effect = lower value 0.976 | locus YFR010W, strain ubp6, stronger effect = lower value 0.982 | locus YGL078C, strain dbp3, stronger effect = lower value 0.978 | locus YGL086W, strain mad1, stronger effect = lower value 0.967 | locus YGL167C, strain pmr1, stronger effect = lower value 0.963 | locus YGL173C, strain kem1, stronger effect = lower value 0.997 | locus YGL227W, strain vid30, stronger effect = lower value 1 | locus YGL240W, strain doc1, stronger effect = lower value 1 | locus YGL248W, strain PDE1, stronger effect = lower value 1.01 | locus YGL253W, strain hxk2, stronger effect = lower value 0.968 | locus YGR078C, strain PAC10, stronger effect = lower value 0.963 | locus YGR135W, strain pre9, stronger effect = lower value 0.994 | locus YGR229C, strain SMI1, stronger effect = lower value 0.854 | locus YGR252W, strain gcn5, stronger effect = lower value 1.01 | locus YHR013C, strain ard1, stronger effect = lower value 0.974 | locus YHR027C, strain rpn1, stronger effect = lower value 0.965 | locus YHR030C, strain SLT2, stronger effect = lower value 1.01 and 1.02 | locus YHR079C, strain IRE1 (second series), stronger effect = lower value 0.994 | locus YHR079C, strain IRE1, stronger effect = lower value 1.04 | locus YHR094C, strain hxt1, stronger effect = lower value 0.98 | locus YHR129C, strain ARP1, stronger effect = lower value 1 | locus YHR142W, strain chs7, stronger effect = lower value 0.93 | locus YHR200W, strain rpn10, stronger effect = lower value 0.988 | locus YIL066C, strain RNR3, stronger effect = lower value 0.95 | locus YIL073C, strain SPO22, stronger effect = lower value 0.832 | locus YIL125W, strain kgd1, stronger effect = lower value 0.989 | locus YIR030C, strain dcg1, stronger effect = lower value 0.998 | locus YJL092W, strain hpr5, stronger effect = lower value 0.992 | locus YJL095W, strain BCK1 (second series), stronger effect = lower value 1 | locus YJL095W, strain BCK1, stronger effect = lower value 0.994 and 1.03 | locus YJL115W, strain asf1, stronger effect = lower value 0.998 | locus YJL129C, strain trk1, stronger effect = lower value 1.07 | locus YJL134W, strain LCB3, stronger effect = lower value 0.988 | locus YJL154C, strain vps35, stronger effect = lower value 1 | locus YJL164C, strain tpk1, stronger effect = lower value 0.975 | locus YJL166W, strain qcr8, stronger effect = lower value 1 | locus YJL168C, strain set2, stronger effect = lower value 1 | locus YJL187C, strain SWE1 (second series), stronger effect = lower value 0.982 | locus YJL187C, strain SWE1, stronger effect = lower value 0.989 | locus YJR043C, strain POL32, stronger effect = lower value 0.958 | locus YJR066W, strain TOR1, stronger effect = lower value 0.982
active: locus YDR195W, strain ref2 1.24 [resistant]
